Measurements as given in PubChem BioAssay (Tox21).
Results filed as inconclusive are left out. A call without a number means that no potency is given here. Values without a mark were called inactive. The source made the active and inactive calls. Calls come from the whole dose curve; as a rule, active = well fitted curve in the direction sought with a large enough effect in the repeat runs; inconclusive = weak or mixed curves; inactive = no such curve, though single readings can be large; an effect the other way counts as inactive or inconclusive.

Experiments:
[1] = molecular target: Cytochrome P450 2C9 (Homo sapiens) (UniProt P11712); assay: Cytochrome P450 Family 2 Subfamily C Member 9 (CYP2C9) small molecule antagonists: luciferase reporter qHTS assay (AID 1671198); note: potency is the fitted concentration of half-maximal effect
Cytochrome P450 2C9 (Homo sapiens), sequence (P11712 whole entry, looked up): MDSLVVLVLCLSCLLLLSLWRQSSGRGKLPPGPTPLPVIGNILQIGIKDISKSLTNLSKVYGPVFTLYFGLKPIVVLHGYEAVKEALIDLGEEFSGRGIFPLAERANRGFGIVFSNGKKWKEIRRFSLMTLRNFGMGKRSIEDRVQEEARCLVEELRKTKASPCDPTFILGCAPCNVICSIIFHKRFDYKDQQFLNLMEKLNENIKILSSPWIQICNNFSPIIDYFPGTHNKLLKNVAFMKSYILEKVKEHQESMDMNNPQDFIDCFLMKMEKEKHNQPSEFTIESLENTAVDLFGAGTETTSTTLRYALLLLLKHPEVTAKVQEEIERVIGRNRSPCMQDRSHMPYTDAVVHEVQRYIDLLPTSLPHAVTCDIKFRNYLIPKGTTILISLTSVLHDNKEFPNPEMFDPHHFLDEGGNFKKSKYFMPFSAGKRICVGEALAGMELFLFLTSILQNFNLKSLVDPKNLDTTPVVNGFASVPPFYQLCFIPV
Summary of the method: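 CYP2C9 activity was measured with a P450-Glo proluciferin substrate. Enzyme–substrate mix was held with compound for 10 min at room temperature, then NADPH regeneration solution was added for 1 h at 37C. Luciferin product was read as luminescence.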

[2] = molecular target: Cytochrome P450 1A2 (Homo sapiens) (UniProt P05177); assay: Cytochrome P450 Family 1 Subfamily A Member 2 (CYP1A2) small molecule antagonists: luciferase reporter qHTS assay (AID 1671199); note: potency is the fitted concentration of half-maximal effect
Cytochrome P450 1A2 (Homo sapiens), sequence (P05177 whole entry, looked up): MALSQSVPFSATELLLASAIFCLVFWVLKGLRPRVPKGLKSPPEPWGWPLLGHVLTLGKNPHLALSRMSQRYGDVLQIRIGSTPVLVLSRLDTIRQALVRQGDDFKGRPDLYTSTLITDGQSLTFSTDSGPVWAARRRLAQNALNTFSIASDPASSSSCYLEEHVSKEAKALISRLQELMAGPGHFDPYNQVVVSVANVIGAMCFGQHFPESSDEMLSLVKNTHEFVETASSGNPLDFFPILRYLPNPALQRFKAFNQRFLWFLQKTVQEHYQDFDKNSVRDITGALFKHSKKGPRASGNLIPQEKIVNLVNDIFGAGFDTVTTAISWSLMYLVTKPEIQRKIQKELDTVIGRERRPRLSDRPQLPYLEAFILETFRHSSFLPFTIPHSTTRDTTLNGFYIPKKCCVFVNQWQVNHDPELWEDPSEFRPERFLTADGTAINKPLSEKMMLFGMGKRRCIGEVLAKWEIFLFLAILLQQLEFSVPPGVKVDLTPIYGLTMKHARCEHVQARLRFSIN
Summary of the method: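 Human CYP1A2 activity measured with a P450-Glo proluciferin substrate; compounds in DMSO preincubated 10 min at room temperature with enzyme-substrate mix, then NADPH regeneration system added for 1 h. Luciferin detection reagent, 20 min, luminescence read.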

[3] = molecular target: Voltage-gated inwardly rectifying potassium channel KCNH2 (Homo sapiens) (UniProt Q12809); assay: Human Ether-a-go-go-Related Gene (hERG) channel small molecule antagonists: fluorescence cell-based qHTS assay (AID 1671200); note: potency is the fitted concentration of half-maximal effect
Voltage-gated inwardly rectifying potassium channel KCNH2 (Homo sapiens), sequence (Q12809 whole entry, looked up): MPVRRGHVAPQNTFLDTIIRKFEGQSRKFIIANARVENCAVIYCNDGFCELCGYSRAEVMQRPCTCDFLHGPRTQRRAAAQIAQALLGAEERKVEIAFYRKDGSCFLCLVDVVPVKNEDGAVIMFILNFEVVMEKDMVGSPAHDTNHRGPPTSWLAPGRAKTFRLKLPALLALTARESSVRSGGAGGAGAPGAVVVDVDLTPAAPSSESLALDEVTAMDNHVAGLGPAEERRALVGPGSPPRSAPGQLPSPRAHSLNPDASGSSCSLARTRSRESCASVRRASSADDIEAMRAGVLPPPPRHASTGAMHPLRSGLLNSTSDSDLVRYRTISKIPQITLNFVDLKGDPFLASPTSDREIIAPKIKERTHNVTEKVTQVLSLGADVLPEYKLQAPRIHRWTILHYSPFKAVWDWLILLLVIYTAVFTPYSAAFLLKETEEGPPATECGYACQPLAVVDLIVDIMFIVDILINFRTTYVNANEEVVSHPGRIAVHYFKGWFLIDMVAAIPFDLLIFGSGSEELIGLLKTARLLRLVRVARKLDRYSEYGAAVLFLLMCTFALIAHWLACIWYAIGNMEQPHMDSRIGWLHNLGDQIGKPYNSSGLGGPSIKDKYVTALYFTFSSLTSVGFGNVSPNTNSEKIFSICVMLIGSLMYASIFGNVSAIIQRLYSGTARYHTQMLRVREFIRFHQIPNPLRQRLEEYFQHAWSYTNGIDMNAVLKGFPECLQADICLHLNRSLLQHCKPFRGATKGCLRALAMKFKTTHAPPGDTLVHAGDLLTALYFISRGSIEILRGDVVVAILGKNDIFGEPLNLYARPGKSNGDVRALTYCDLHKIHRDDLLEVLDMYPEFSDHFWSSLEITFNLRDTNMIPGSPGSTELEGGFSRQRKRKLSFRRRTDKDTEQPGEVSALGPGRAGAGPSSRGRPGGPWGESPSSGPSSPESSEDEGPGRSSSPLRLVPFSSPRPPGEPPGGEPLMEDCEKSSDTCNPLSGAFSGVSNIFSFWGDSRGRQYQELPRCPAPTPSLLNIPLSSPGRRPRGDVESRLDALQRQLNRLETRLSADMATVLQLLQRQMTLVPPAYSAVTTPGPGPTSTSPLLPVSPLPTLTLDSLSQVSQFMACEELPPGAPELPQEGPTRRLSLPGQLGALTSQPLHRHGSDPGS
Summary of the method: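 Kinetic two-minute fluorescence traces, sampled at 1 s, were collected following thallium stimulus of U2OS cells (1000 per well) that had been cultured overnight at 37 C and loaded with FluxOR II.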

[4] = molecular target: Cytochrome P450 3A4 (Homo sapiens) (UniProt P08684); assay: Cytochrome P450 Family 3 Subfamily A Member 4 (CYP3A4) small molecule antagonists: luciferase reporter qHTS assay (AID 1671201); note: series mostly up to about 120 µM
Cytochrome P450 3A4 (Homo sapiens), sequence (P08684 whole entry, looked up): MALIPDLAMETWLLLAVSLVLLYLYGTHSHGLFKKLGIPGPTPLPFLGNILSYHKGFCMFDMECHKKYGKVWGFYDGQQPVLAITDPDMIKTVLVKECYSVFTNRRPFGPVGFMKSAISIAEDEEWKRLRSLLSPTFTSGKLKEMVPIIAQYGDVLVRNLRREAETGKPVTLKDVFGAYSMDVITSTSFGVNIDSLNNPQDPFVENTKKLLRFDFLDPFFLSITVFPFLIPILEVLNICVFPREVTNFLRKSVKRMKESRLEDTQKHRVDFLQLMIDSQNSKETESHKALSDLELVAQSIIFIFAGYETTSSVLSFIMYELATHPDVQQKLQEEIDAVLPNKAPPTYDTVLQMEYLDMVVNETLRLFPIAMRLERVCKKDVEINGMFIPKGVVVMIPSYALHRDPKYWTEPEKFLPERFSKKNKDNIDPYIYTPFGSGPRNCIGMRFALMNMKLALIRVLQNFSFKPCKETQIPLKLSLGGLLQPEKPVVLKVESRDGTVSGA
Summary of the method: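 Proluciferin-to-luciferin conversion by CYP3A4, NADPH-regenerated, 1 h RT; luminescence read as RLU. Ketoconazole as control.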
Note: nearly all actives have a fitted effect of over 50% in size.

| SMILES | Potency [1] | Potency [2] | Potency [3] | Potency [4] |
| --- | --- | --- | --- | --- |
| Cc1ccc2ccccc2c1[N+](=O)[O-] | inactive | 2.52 µM (active) | inactive |  |
| CC(C)C/C=C(\C=O)c1ccccc1 | 35.6 µM (active) | 39.9 µM (active) |  |  |
| O=C(OC1C[C@H]2CC[C@@H](C1)[N+]21CCCC1)C(O)(c1ccccc1)c1ccccc1 (stereo not given in full) | inactive | inactive | inactive |  |
| C/C=C1\[C@H]2C=C(C)C[C@]1(N)c1ccc(=O)[nH]c1C2 | inactive | inactive | inactive |  |
| N#Cc1ccc(CC(=O)c2cccc(C(F)(F)F)c2)cc1 | 35.6 µM (active) | 25.2 µM (active) | 27.5 µM (active) |  |
| CCCCCCCCOCCCN | 28.3 µM (active) | 6.33 µM (active) | 43.6 µM (active) |  |
| O=C(O)c1cccc(C(=O)O)c1C(=O)O | inactive | inactive | inactive |  |
| Cc1cc(C)c(C)c(O)c1 | inactive | 31.7 µM (active) | inactive |  |
| C=CC(=O)OCCCCCCCCCC | inactive | inactive | inactive |  |
| N#C[C@@H]1CC(F)(F)CN1C(=O)CNC1CC2CCC(C1)N2c1ncccn1 (stereo not given in full) | 35.6 µM (active) | inactive | inactive |  |
| CCCN(C1CCN(C(=O)C2CCNCC2)CC1)[C@@H]1CCc2ccc(OC)cc2C1 | inactive | inactive |  |  |
| Nc1ccc(F)cc1F | inactive | inactive | inactive |  |
| C1CCN(CN2CCCCC2)CC1 | inactive | inactive | inactive |  |
| O=C(C1CCCCC1)N1CC(=O)N2CCCc3ccccc3C2C1 (stereo not given) | 13.8 µM (active) | inactive | inactive |  |
| c1ccc(CCNc2nc(-c3ccccc3)cs2)cc1 | 6.92 µM (active) | 2.29 µM (active) | inactive |  |
| Cc1cccc(C)c1NC(=O)CN1CCCC1 | inactive | inactive | inactive |  |
| C=CC(O)CCCCC (stereo not given) | inactive | inactive | inactive |  |
| O=Cc1ccc(Cl)c([N+](=O)[O-])c1 | 71 µM (active) | 22.4 µM (active) | inactive |  |
| Clc1cccc(C(c2ccc3nc[nH]c3c2)n2ccnc2)c1 (stereo not given) | 8.71 µM (active) | 15.5 µM (active) | inactive |  |
| O=C(Nc1ccccc1)c1cc([N+](=O)[O-])ccc1Cl | 31.7 µM (active) | 7.96 µM (active) | inactive |  |
| CC(CC(C#N)(c1ccccc1)C(C)C)N(C)C (stereo not given) | inactive | inactive | inactive |  |
| C=CC(C)(O)CC/C=C(/C)CCC=C(C)C (stereo not given) | 31.7 µM (active) | 39.9 µM (active) | inactive |  |

| SMILES | Potency [1] | Potency [2] | Potency [3] | Potency [4] |
| --- | --- | --- | --- | --- |
| C=Cc1ccc(C=C)cc1 | inactive | inactive | inactive |  |
| Cc1ccc(NC(=O)c2ccc(CN3CCN(C)CC3)cc2)cc1Nc1nccc(-c2cccnc2)n1 | inactive | inactive |  |  |
| O=C(NC1CCN(CCc2c[nH]c3ccccc23)CC1)c1ccccc1 | inactive | inactive | 4.77 µM (active) |  |
| CCN(CCCCOC(=O)c1ccc(OC)c(OC)c1)C(C)Cc1ccc(OC)cc1 (stereo not given) | inactive | inactive | 3.38 µM (active) |  |
| Cc1ccc(NC=O)c(C)c1 | inactive | 35.6 µM (active) | inactive |  |
| CC(C)CC(C)(C)C | 36.9 µM (active) | 7.37 µM (active) | inactive |  |
| CC1=C(C)C(=O)C(CCCCC#CCCCC#CCO)=C(C)C1=O | 6.92 µM (active) | 4.9 µM (active) |  |  |
| COc1ccnc2c1CCCCC2S(=O)c1nc2ccccc2[nH]1 (stereo not given) | 12.3 µM (active) | 13.8 µM (active) | inactive |  |
| CC(C)CCCCCOC(=O)CS | 71 µM (active) | inactive | inactive |  |
| CC1(C)C(=O)NC(=O)N1CO | inactive | inactive | inactive |  |
| O=C(N[C@@H](Cc1ccccc1)[C@@H](O)C(=O)N1C[C@@H](O)[C@@H](O)C1)c1cc2cc(Cl)ccc2[nH]1 | 35.6 µM (active) | 28.3 µM (active) | inactive |  |
| CCCCOC(=O)C(C)Oc1ccc(Oc2ccc(C(F)(F)F)cn2)cc1 (stereo not given) | 22.4 µM (active) | 22.4 µM (active) | 24.5 µM (active) |  |
| CCN(CC)CC(=O)OCC(=O)[C@@]1(O)CC[C@H]2[C@@H]3CCC4=CC(=O)CC[C@]4(C)[C@H]3[C@@H](O)C[C@@]21C | inactive | inactive | inactive |  |
| CCCCOc1ccc(N)cc1 | 39.9 µM (active) | 11.2 µM (active) | inactive |  |
| Nc1ccc(C(=O)Oc2ccccc2)c(O)c1 | 27.5 µM (active) | 11.5 µM (active) | inactive |  |
| CC/C=C/CCO | inactive | 36.2 µM (active) | inactive |  |
| Cc1c(Cl)cccc1[N+](=O)[O-] | inactive |  | inactive | inactive |
| CC1(C)CC(O)CC(C)(C)N1[O] | inactive |  | inactive | inactive |
| O=[N+]([O-])c1ccccc1CCO | inactive |  | inactive | inactive |
| OCCCO | inactive |  | inactive | inactive |
| CCOC(=O)CC(O)(CC(=O)OCC)C(=O)OCC | 8.94 µM (active) |  | inactive | inactive |
